From PubChem BioAssay (Tox21)
Several values for one entry are separate records, joined by “and”; a condition that tells them apart may be missing. Identical values can stand only once. Records with an inconclusive call do not appear. Activity calls are given as the source filed them. Unless noted, the call rests on the fitted dose curve.

Legend:
[1] = Nuclear factor erythroid 2-related factor 2/antioxidant responsive element (Nrf2/ARE) small molecule agonists: qHTS cell viability counter screen in human keratinocytes (AID 1919968; active means well fitted curve in the direction sought with a large enough effect in the repeat runs; an effect the other way counts as inactive or inconclusive; further: nearly all actives have a fitted effect of over 55% in size; further: potency means the concentration at half of the fitted maximal effect)
Method in brief: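 Parallel cytotoxicity read: KeratinoSens HaCaT cells, compound treatment 23 h, viability by CellTiter-Fluor fluorescence 1 h post-reagent.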

[2] = Nuclear factor erythroid 2-related factor 2/antioxidant responsive element (Nrf2/ARE) small molecule agonists: luciferase reporter gene qHTS assay in human keratinocytes (AID 1919969); further: nearly all actives have a fitted effect of over 35% in size; further: potency means the concentration at half of the fitted maximal effect
[3] = target: KiSS-1 receptor (Homo sapiens) (UniProt Q969F8); assay: Human kisspeptin (KISS1R) small molecule agonists, calcium flux assay in KISS1R-HEK293 cells (AID 1920064; active means well fitted curve in the direction sought with a large enough effect in the repeat runs; an effect the other way counts as inactive or inconclusive)
Chain of KiSS-1 receptor (Homo sapiens) (Q969F8 whole entry, looked up): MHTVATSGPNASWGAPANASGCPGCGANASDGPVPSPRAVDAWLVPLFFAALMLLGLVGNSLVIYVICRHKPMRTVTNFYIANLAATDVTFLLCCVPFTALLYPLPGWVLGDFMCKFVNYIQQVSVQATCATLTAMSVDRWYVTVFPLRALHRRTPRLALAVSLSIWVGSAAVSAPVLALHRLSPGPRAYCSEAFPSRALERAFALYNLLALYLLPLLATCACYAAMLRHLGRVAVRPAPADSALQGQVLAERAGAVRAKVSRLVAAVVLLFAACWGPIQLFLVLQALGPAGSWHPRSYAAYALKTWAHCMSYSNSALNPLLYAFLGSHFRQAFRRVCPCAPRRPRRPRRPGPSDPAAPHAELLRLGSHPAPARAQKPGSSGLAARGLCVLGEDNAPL
Method in brief: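 Triplicate 15-concentration series were applied to dye-loaded human KISS1R HEK293 cells, and agonist-evoked calcium fluorescence was captured for 3 min.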

[4] = G protein-coupled receptor (GPCR) small molecule agonists, calcium flux assay: HEK293 wild type cell line counter screen (AID 1920065)
Method in brief: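 Non-specific calcium responders were flagged by adding DMSO-dissolved compounds to dye-loaded cells and reading 480/540 nm fluorescence each second for 3 min; ATP served as positive control.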

[5] = p53 small molecule agonists, cell-based qHTS assay with human liver microsomes (AID 1963577)
Method in brief: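 p53RE-bla cells, 4,000/well, compound added after 5 h, with human liver microsomes 0.5 mg/mL and NADPH 0.5 mg/mL final; 16 h at 37 C, then LiveBLAzer 2 h RT, fluorescence.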

[6] = p53 small molecule agonists, cell-based qHTS assay with rat liver microsomes (AID 1963578)
Method in brief: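 p53RE-bla cells, 4,000/well, pre-incubated 5 h, then given compounds plus rat liver microsomes (0.5 mg/mL final) and NADPH (0.5 mg/mL final). Incubation 16 h at 37 C; beta-lactamase reporter read by LiveBLAzer fluorescence after 2 h at room temperature.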

[7] = p53 small molecule agonists, cell-based qHTS assay with human liver microsomes: qHTS cell viability counter screen (AID 1963579); further: nearly all actives have a fitted effect of over 45% in size; further: potency means the concentration at half of the fitted maximal effect
Method in brief: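 p53RE-bla cells, 4,000/well, dosed 5 hours after plating, with human liver microsomes (0.5 mg/mL final) plus NADPH (0.5 mg/mL final), 16 hours at 37 C. Viability read as CellTiter-Glo luminescence after 30 min at room temperature.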

[8] = p53 small molecule agonists, cell-based qHTS assay with rat liver microsomes: qHTS cell viability counter screen (AID 1963580); further: nearly all actives have a fitted effect of over 45% in size
Method in brief: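 Cytotoxicity counter screen: intracellular ATP measured by CellTiter-Glo luminescence in the same wells as the beta-lactamase reporter read, on HCT-116 p53RE-bla cells exposed 16 h at 37 C to compounds with rat liver microsomes and NADPH, each 0.5 mg/mL final.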

[9] = p53 small molecule agonists, cell-based qHTS assay: qHTS cell viability counter screen (AID 1963581); further: nearly all actives have a fitted effect of over 45% in size; further: potency means the concentration at half of the fitted maximal effect
Method in brief: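 Multiplexed with the reporter read, a CellTiter-Glo step (30 min, room temperature) gauges ATP-based viability of HCT-116 p53RE-bla cells after 16 h compound incubation at 37 C.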

[10] = p53 small molecule agonists, cell-based qHTS assay (AID 1963582; active means well fitted activation curve with a large enough effect in the signal ratio in the repeat runs, not every such curve was filed as active; the % refers to the signal ratio)
Method in brief: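 Beta-lactamase reporter cells (p53RE-bla) treated with compounds for 16 h at 37 C; FRET substrate, 2 h, room temperature; fluorescence intensity.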

[11] = target: 5-hydroxytryptamine receptor 2A (Homo sapiens) (UniProt P28223); assay: 5-hydroxytryptamine receptor 2A (HTR2A) small molecule antagonists, cell-based qHTS assay (AID 1963586); further: nearly all actives have a fitted effect of over 45% in size; further: potency means the concentration at half of the fitted maximal effect
Chain of 5-hydroxytryptamine receptor 2A (Homo sapiens) (P28223 whole entry, looked up): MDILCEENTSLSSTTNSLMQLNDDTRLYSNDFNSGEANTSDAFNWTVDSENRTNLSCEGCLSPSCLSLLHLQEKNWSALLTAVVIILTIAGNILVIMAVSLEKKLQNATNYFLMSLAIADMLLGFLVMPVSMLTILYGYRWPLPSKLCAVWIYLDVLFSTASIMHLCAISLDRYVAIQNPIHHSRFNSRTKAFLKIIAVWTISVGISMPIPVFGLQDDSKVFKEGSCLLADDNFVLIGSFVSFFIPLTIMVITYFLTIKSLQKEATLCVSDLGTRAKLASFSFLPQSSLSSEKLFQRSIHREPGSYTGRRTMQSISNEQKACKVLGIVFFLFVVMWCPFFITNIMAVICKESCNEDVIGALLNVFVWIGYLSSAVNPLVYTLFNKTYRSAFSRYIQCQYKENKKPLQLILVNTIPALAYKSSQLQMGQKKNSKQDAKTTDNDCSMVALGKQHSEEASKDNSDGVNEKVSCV
Method in brief: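 CHO cells stably expressing human HTR2A were plated for 18 h at 37 C, then loaded with calcium dye for 1 h. Compounds were preincubated 5 min at room temperature before DOI (4 nM solution) was added. Kinetic fluorescence was read for 3 min.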

[12] = target: 5-hydroxytryptamine receptor 2A (Homo sapiens) (UniProt P28223); assay: 5-hydroxytryptamine receptor 2A (HTR2A) small molecule agonists, cell-based qHTS assay (AID 1963587); further: nearly all actives have a fitted effect of over 30% in size
Method in brief: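 CHO cells stably expressing human HTR2A, plated 18 h, loaded with calcium dye 1 h at 37 C. Agonist mode: compounds added and intracellular calcium fluorescence recorded kinetically for 2 min at 1 sec intervals.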

[13] = target: Muscarinic acetylcholine receptor M1 (Homo sapiens) (UniProt P11229); assay: Cholinergic receptor muscarinic 1 (CHRM1) small molecule antagonists, cell-based qHTS assay (AID 1963588); further: nearly all actives have a fitted effect of over 40% in size
Chain of Muscarinic acetylcholine receptor M1 (Homo sapiens) (P11229 whole entry, looked up): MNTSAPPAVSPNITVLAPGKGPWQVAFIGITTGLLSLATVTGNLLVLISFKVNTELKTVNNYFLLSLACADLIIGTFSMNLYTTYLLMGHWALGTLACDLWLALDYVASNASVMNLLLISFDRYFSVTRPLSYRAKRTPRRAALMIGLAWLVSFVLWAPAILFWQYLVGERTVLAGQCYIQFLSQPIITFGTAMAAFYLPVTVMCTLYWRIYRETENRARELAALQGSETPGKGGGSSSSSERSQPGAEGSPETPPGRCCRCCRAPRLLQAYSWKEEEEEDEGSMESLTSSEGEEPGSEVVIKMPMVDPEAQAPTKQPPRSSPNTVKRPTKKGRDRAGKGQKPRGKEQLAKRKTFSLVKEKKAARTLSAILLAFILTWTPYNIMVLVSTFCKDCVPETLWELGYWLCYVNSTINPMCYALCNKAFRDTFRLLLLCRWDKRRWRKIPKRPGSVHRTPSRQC
Method in brief: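 Compounds were tested at 15 concentrations in three independent runs. Dye-loaded CHRM1-CHO cells were exposed 5 min at room temperature before stimulation by acetylcholine added at 50nM. Intracellular calcium was read kinetically on FDSS for 3 min.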

[14] = target: Muscarinic acetylcholine receptor M1 (Homo sapiens) (UniProt P11229); assay: Cholinergic receptor muscarinic 1 (CHRM1) small molecule agonists, cell-based qHTS assay (AID 1963589); further: nearly all actives have a fitted effect of over 35% in size
Method in brief: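 qHTS, 15-point titration, 3 independent runs: compounds pin-transferred onto dye-loaded CHRM1-CHO cells (human M1), calcium fluorescence followed every second to detect agonism.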

[15] = cAMP Responsive Elements (CRE) small molecule agonists, cell-based qHTS assay (AID 1963590); further: potency means the concentration at half of the fitted maximal effect
Method in brief: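 Quantitative HTS for CRE agonists: HEK 293T CRE-bla cells, overnight plating, 3 h compound incubation at 37 C/5% CO2, then 2 h room-temperature LiveBLAzer B/G FRET substrate loading.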

[16] = cAMP Responsive Elements (CRE) small molecule antagonists, cell-based qHTS assay (AID 1963591; active means well fitted inhibition curve with a large enough effect in the signal ratio in the repeat runs, not every such curve was filed as active; the % refers to the signal ratio; further: potency means the concentration at half of the fitted maximal effect)
Method in brief: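 Fluorescence intensity from cleaved LiveBLAzer B/G substrate (2 h, room temperature) quantified CRE-bla activity in HEK 293T cells exposed 3 h to compound with 0.25 uM final NKH477.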

[17] = target: Beta-2 adrenergic receptor (Homo sapiens) (UniProt P07550); assay: Adrenergic beta2 receptor (ADRB2) small molecule antagonists, cell-based qHTS assay (AID 1963592); further: series mostly up to about 92 µM; nearly all actives have a fitted effect of over 50% in size
Chain of Beta-2 adrenergic receptor (Homo sapiens) (P07550 whole entry, looked up): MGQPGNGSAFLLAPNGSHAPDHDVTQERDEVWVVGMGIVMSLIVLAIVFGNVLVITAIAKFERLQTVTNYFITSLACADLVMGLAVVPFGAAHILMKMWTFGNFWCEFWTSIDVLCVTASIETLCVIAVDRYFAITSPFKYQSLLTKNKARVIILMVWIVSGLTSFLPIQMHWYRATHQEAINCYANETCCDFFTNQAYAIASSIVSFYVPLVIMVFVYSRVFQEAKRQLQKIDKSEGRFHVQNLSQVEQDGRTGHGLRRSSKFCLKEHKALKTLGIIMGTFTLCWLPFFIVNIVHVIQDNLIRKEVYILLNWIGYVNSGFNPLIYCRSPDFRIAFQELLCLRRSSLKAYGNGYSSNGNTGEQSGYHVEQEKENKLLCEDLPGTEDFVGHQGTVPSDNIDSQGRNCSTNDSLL
Method in brief: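 Assay format: CHO-ADRB2 cells, 18-20hr seeding at 37C/5% CO2, then compound plus 1nM isoproterenol agonist mix for 0.5hr RT. Homogeneous time-resolved fluorescence cAMP detection after 1hr, expressed as 665/615 nm ratio.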

[18] = target: Beta-2 adrenergic receptor (Homo sapiens) (UniProt P07550); assay: Adrenergic beta2 receptor (ADRB2) small molecule agonists, cell-based qHTS assay (AID 1963593); further: potency means the concentration at half of the fitted maximal effect;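 on activation: CHO cells stably overexpressing human ADRB2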
Method in brief: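 CHO cells stably over-expressing ADRB2 were plated overnight at 37C, then dosed with compounds plus a stimulation mix containing 100uM IBMX and 25uM Ro-20-1724 for 0.5hr at room temperature. cAMP was measured by HTRF competition, 1hr.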

[19] = target: D(2) dopamine receptor (Homo sapiens) (UniProt P14416); assay: Dopamine D2 receptor (DRD2) small molecule agonists, cell-based qHTS assay (AID 1963594); further: nearly all actives have a fitted effect of over 35% in size; further: potency means the concentration at half of the fitted maximal effect
Chain of D(2) dopamine receptor (Homo sapiens) (P14416 whole entry, looked up): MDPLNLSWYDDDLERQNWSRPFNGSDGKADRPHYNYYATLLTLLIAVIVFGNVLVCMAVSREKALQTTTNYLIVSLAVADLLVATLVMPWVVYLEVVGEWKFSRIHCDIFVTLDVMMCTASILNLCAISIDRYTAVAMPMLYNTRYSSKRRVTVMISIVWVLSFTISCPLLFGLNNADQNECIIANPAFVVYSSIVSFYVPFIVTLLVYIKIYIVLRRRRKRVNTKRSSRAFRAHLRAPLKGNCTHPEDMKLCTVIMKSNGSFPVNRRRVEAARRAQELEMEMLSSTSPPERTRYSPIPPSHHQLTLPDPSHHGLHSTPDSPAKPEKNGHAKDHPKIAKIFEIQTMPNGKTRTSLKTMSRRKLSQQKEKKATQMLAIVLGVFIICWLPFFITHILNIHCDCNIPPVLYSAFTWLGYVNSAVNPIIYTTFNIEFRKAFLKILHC
Method in brief: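 HEK293 cells stably expressing human DRD2, pre-treated with PDE inhibitor Ro20-1724 (0.1 mM final) and compound 10 min at room temperature, then stimulated with NKH477 (200nM […]) for 30 min. cAMP read by HTRF (665/620 nm).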

[20] = target: D(2) dopamine receptor (Homo sapiens) (UniProt P14416); assay: Dopamine D2 receptor (DRD2) small molecule antagonists, cell-based qHTS assay (AID 1963595; active means well fitted inhibition curve with a large enough effect in the signal ratio in the repeat runs, with a control signal flat; the % refers to the signal ratio; further: potency means the concentration at half of the fitted maximal effect)
Method in brief: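 HEK293 cells stably expressing DRD2, preincubated with 0.1 mM Ro20-1724 and compounds 10 min, were stimulated with 200 nM NKH477 plus 12 nM quinpirole for 30 min at room temperature; cAMP measured by HTRF (665/620 nm).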

Measured: Potency

Clc1cc(Cl)c(Cl)c(Cl)c1Cl
inactive: all assays above

CCC(=O)OCc1ccccc1
not listed: [18]
inactive: all other assays above

CC(C)CCCCCOC(=O)CS
active: [11] 1.88 µM
inactive: all other assays above

CC(C)C(=O)c1c(C(C)C)nn2ccccc12
inactive: all assays above

CCCCCCCCCOS(=O)(=O)O
inactive: all assays above

CCCCCCCCCC(C)=O
inactive: all assays above

Cc1ccc(S(=O)(=O)NC(=O)NC2CCCCCCC2)cc1
inactive: all assays above

N=C(N=C(N)N)N1CCOCC1
not listed: [20]
inactive: all other assays above

CCOc1ccc(Cc2nccc3cc(OCC)c(OCC)cc23)cc1OCC
active: [1] 4.22 µM | [15] 6.68 µM
not listed: [18] | [20]
inactive: all other assays above

O=C(O)[C@H](O)[C@@H](O)[C@H](O[C@@H]1O[C@H](CO)[C@H](O)[C@H](O)[C@H]1O)[C@H](O)CO
not listed: [3] | [4]
inactive: all other assays above

C[C@@H]1CCC[C@H](C)N1CCCC(O)(c1ccccc1)c1ccccn1 (stereo partly drawn)
not listed: [18]
inactive: all other assays above

c1ccc2cc3c4ccccc4c4ccccc4c3cc2c1
active: [2] 24.4 µM
not listed: [3] | [4] | [5] | [12]
inactive: all other assays above

CC(=O)/C=C/C1C(C)=CCCC1(C)C (stereo not drawn)
not listed: [3] | [5] | [6] | [7] | [10]
inactive: all other assays above

CC(C)(C)C(=O)OCOC(=O)C1N2C(=O)CC2S(=O)(=O)C1(C)C (stereo not drawn)
active: [16] 0.0119 µM
inactive: all other assays above

C=CC(=O)OCC(CO)(COC(=O)C=C)COC(=O)C=C
inactive: [4] | [11] | [12] | [13] | [14] | [17] | [19]
active: [1] 4.87 µM and 12.2 µM | [2] 4.87 µM and 6.11 µM | [7] 45.9 µM and 9.13 µM | [9] 16.3 µM and 10.2 µM | [18] 6.88 µM and 19.3 µM | [20] 54.6 µM and 21.7 µM

CC/C=C\CC1=C(C)CCC1=O
not listed: [10] | [19] | [20]
inactive: all other assays above

CN(C)c1cc(NC(=O)CNC(C)(C)C)c(O)c2c1C[C@H]1C[C@H]3[C@H](N(C)C)C(=O)C(C(N)=O)=C(O)[C@@]3(O)C(=O)C1=C2O
not listed: [8]
inactive: all other assays above

CNCCCC12CCC(c3ccccc31)c1ccccc12
active: [1] 54.5 µM
not listed: [11] | [12] | [13] | [14] | [17] | [18]
inactive: all other assays above

CC(C)c1ccccc1O
not listed: [9] | [10]
inactive: all other assays above

FC(F)(F)c1ccccc1Cl
not listed: [14] | [15] | [19]
inactive: all other assays above

O=C(O)C1CCC(C(=O)O)CC1 (stereo not drawn)
not listed: [17]
inactive: all other assays above

O=C(O)c1cc(=O)c2c(OCC(O)COc3cccc4oc(C(=O)O)cc(=O)c34)cccc2o1
not listed: [8] | [11] | [12] | [13] | [14]
inactive: all other assays above

O=c1[nH]c2cc(C(F)(F)F)c(N3CCOCC3)cc2n(CP(=O)(O)O)c1=O
active: [19] 29.8 µM
not listed: [7] | [11] | [16]
inactive: all other assays above

CCCC/C=C\CCCCCCCCCC=O
not listed: [9] | [14]
inactive: all other assays above

O=C(O)CSCC(=O)NC1CCSC1=O (stereo not drawn)
not listed: [8] | [13]
inactive: all other assays above

O=C(O)c1cc(C(=O)O)cc([N+](=O)[O-])c1
not listed: [13]
inactive: all other assays above

C=CC(C)(O)CC/C=C(\C)CC (stereo not drawn)
not listed: [10]
inactive: all other assays above

CCC(=O)O[C@@H]1C[C@H]2CC[C@]1(C)C2(C)C
not listed: [8] | [9] | [18]
inactive: all other assays above

Cn1cc(S(C)=O)c(=O)c2ccc(F)cc21 (stereo not drawn)
not listed: [15]
inactive: all other assays above
